HTR2A ag: agonists of mouse serotonin 5-HT2A receptor (HTR2A); CHO-K1 mHTR2A beta-arrestin complementation, luminescence; percent of 30 µM serotonin response; 360,000 tested, 0.66% active; P35363; activation, % at 7.6 µM;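 active = activation above a run cutoff, the mean activation of all tested compounds plus 3 SD, cut at about 14% in these data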;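 also: 0% = plate median of compound wells and 100% = 30 µM serotonin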
sPLA2-III inh: Inhibits HGIII-sPLA2 liposome hydrolysis, primary screen | Q9NZ20 | QFRET BODIPY PC-A2 liposome hydrolysis, fluorescence | inhibition, % at 12.2 µM | 370,000 tested, 0.56% active;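 active = inhibition above mean plus 3 SD of compounds lying within the high and low control bounds, cut at about 19% in these data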;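 also: 0% = median of test compound wells and 100% = no enzyme DMSO wells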
OPRM1-OPRD1 ag: OPRM1-OPRD1 heterodimerization agonism. cells, luminescence. activation, % at 9.3 µM. P35372+P41143. 340,000 tested, 0.3% active; in the data active = activation above about 18%;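 also: 0% = vehicle-treated cells and 100% = reference agonist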
Target sequence (P35372 whole entry, looked up): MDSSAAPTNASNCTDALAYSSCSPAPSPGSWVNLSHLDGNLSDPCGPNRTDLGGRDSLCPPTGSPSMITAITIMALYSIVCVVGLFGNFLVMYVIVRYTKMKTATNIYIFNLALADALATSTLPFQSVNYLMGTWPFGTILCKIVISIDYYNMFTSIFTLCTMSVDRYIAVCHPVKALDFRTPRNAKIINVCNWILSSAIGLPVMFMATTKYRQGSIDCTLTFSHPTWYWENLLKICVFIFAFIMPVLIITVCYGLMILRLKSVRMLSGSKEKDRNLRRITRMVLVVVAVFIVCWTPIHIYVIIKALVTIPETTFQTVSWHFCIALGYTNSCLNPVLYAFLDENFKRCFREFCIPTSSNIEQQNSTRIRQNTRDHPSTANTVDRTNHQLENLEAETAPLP
Target sequence (P41143 whole entry, looked up): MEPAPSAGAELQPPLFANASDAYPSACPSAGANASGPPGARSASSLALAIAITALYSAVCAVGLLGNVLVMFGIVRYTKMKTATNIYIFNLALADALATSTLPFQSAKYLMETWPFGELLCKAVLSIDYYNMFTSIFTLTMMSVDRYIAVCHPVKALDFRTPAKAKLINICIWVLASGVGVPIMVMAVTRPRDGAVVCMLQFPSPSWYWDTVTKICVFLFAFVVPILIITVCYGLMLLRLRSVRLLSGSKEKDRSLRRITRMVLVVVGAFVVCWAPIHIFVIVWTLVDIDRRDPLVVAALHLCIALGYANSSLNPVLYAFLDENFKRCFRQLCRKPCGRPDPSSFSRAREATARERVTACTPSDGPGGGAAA
HTR5A inv ctr: HTR5A inverse agonism, opioid heterodimer counter-screen | 340,000 tested, 0.083% active | HTR5A cell line, luminescence | AID 504634 | inhibition, % at 9.3 µM; in the data active = inhibition mostly above about 23%, no sharp cut-off; inactive = mostly below about 18%;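 also: 0% = cells with DMSO and 100% = no-cell wells with DMSO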
OPRM1-OPRD1 inv: mu-delta opioid heterodimer inverse agonism; P35372+P41143; cell-based MOR-DOR heterodimer luminescence; inhibition, % at 9.3 µM; 340,000 tested, 0.21% active; AID 504357; in the data active = inhibition above about 22%, passing the limit was not always enough;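 also: 0% = cells with DMSO and 100% = wells without cells with DMSO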
HTR5A ag: HTR5A agonism, opioid heterodimer counter-screen. P47898. HTR5A agonist assay, luminescence, cell-based. activation, % at 9.3 µM. 340,000 tested, 0.61% active. AID 504692; in the data active = activation mostly above about 9.5%, no sharp cut-off; inactive = mostly below about 7.6%;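 also: 0% = cells with vehicle only and 100% = reference agonist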
MOR-DOR inv conf: OPRM1-OPRD1 heterodimer inverse agonism, confirmation; inhibition, % at 9.3 µM; AID 504900; shares compounds with OPRM1-OPRD1 inv; cells expressing OPRM1/OPRD1 heterodimer, luminescence; 580 tested, 20% active; in the data active = inhibition above about 32%;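 also: 0% = cells with DMSO and 100% = wells lacking cells with DMSO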
HTR5A inv ctr2: HTR5A inverse agonism, opioid heterodimer counter-screen | HTR5A-expressing cells, luminescence | 580 tested, under 10 active | shares compounds with OPRM1-OPRD1 inv | AID 504914 | inhibition, % at 9.3 µM; call rule not given here;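 also: 0% = cells with DMSO and 100% = no-cell wells with DMSO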
* marks the source's active call; other numbers are inactive results; i = inactive; nt = no result shown. Sampled rows, rich in hits. Any-hit rate of the full collection: about 2.2%.

SMILES	HTR2A ag	sPLA2-III inh	OPRM1-OPRD1 ag	HTR5A inv ctr	OPRM1-OPRD1 inv	HTR5A ag	MOR-DOR inv conf	HTR5A inv ctr2
Cc1cc(C)c(S(=O)(=O)NCc2ccc3c(c2)OCO3)c(C)c1	0	-7	-1	25	4	0	nt	nt
CN(C(=O)c1ccc(F)cc1)c1ccccc1C(=O)NCc1ccccc1	2	2	-2	-13	10	5	nt	nt
COc1cc([N+](=O)[O-])cc(/C=N/NC(=O)c2ccc(C)nc2)c1O	-8	-6	-4	8	22*	-2	i	-30
Nc1nc(-c2ccccn2)nc(N)c1Cc1ccc(Cl)cc1Cl	-6	13	-7	6	36*	-2	-12	-21
C=CCN(CC#Cc1ccc(C(F)(F)F)cc1)Cc1ccc(OC)cc1OC	nt	12	nt	nt	nt	nt	nt	nt
COc1cc(/C=C/C(=O)c2ccc(C)c([N+](=O)[O-])c2)cc(OC)c1O	-3	6	-4	19	20*	-6	-9	17
CC1(C)C(c2ccccc2)=NC(c2ccc(F)cc2)N1O (stereo unspecified)	-2	-2	-5	-5	29*	4	-13	-57
O=C(c1ccccc1)N1CC[C@H]2[C@H](CCCN2Cc2ccccc2)C1	nt	1	nt	nt	nt	nt	nt	nt
CC(=O)/C=C1/C(=O)Nc2ccccc21	0	0	-14	5	74*	-2	71*	2
Cc1c[nH]c2cccc(-c3c(Cl)cccc3Cl)c12	nt	-17	nt	nt	nt	nt	nt	nt
Cc1ccc2c(c1)C(=O)C(=O)N2c1ccc(Cl)cc1	-2	-4	-10	24	58*	1	14	-3
COc1cc(OC)cc(C(=O)NNC(=S)Nc2ccc(S(N)(=O)=O)cc2)c1	-4	7	-7	-16	34*	4	-2	-7
COc1ccccc1NC(=O)CSc1c2c(nc3ccccc13)CCC2	-1	11	-3	10	18	-4	nt	nt
Cc1ccc(/C=C2\SC(=S)N(CCC(=O)NNC(=O)c3ccccc3O)C2=O)cc1	0	9	-2	-16	10	6	nt	nt
CCN(CC)C(=O)CC[C@H]1CC[C@]2(CCCN(Cc3nccn3C)C2)O1	nt	1	nt	nt	nt	nt	nt	nt
Cc1ccc(NC(=S)NNc2ncc(C(F)(F)F)cc2Cl)c(C)c1	-4	7	-8	11	49*	-11	-98	-4
CCc1nc2c(OCc3ccc(Cl)cc3)cccn2c1N(C)C(=O)c1ccc2c(c1)OCO2	-3	-3	nt	nt	nt	nt	nt	nt
CCCCC[n+]1cccc2c3ccccc3ccc21	0	2	-3	4	16	4	nt	nt
Cc1cc(C(=O)OCC(=O)c2ccc(Cl)c([N+](=O)[O-])c2)c2cccc(C)c2n1	0	-4	-7	3	34*	-2	-40	-9
CCC[C@H]1[C@@H](NC(=O)C#Cc2ccccc2)CC[C@@]23CCCN2C(=O)CCC[C@@H]13	nt	-4	nt	nt	nt	nt	nt	nt
CCCCCCCCNC(=O)C1CSCCS(=O)(=O)N1Cc1ccc(OC)cc1 (stereo unspecified)	nt	3	nt	nt	nt	nt	nt	nt
CCC(C)NC(=O)C1CCN(S(=O)(=O)c2ccc3[nH]c(=O)oc3c2)CC1 (stereo unspecified)	nt	2	nt	nt	nt	nt	nt	nt
O=[N+]([O-])c1c(NCCCO)cc(Sc2nc3ccccc3s2)c2nonc12	-2	nt	-6	2	35*	-5	30	12
O=c1[nH]c(C2CCN(S(=O)(=O)c3ccccc3F)CC2)nc2c1nnn2Cc1ccc2c(c1)OCCO2	-3	-3	-2	9	10	-2	nt	nt
COc1ccc(C2=NN(CN3C(=O)C(=O)c4ccccc43)C(c3ccc(C)cc3)C2)cc1 (stereo unspecified)	-4	-9	-9	7	47*	-2	16	8
SMILES	HTR2A ag	sPLA2-III inh	OPRM1-OPRD1 ag	HTR5A inv ctr	OPRM1-OPRD1 inv	HTR5A ag	MOR-DOR inv conf	HTR5A inv ctr2
Cc1[nH][nH]c(=O)c1C(c1c(C)[nH][nH]c1=O)c1cn(Cc2ccc(F)cc2)c2ccccc12	-4	nt	-8	15	43*	1	2	-3
NNC(=O)Nc1cccc(C(F)(F)F)c1	-3	3	-2	-2	7	1	nt	nt
CC(=O)N(/N=C1\Sc2ccccc2C1=O)c1cccc(C)c1	-3	-1	-11	31	53*	-14	44*	-7
COc1cc(-c2cc3nc(NCCc4ccncc4)ccn3n2)cc(OC)c1OC	1	-4	nt	nt	nt	nt	nt	nt
COc1cccc(/C=C/C(=O)OCC(=O)c2ccc(S(=O)(=O)N3CCCCC3)cc2)c1OC	-6	-32	-6	13	31*	-5	-32	17
CC1Nc2ncnc(N3CCN(c4ccccc4)CC3)c2N(Cc2ccc(Cl)cc2)C1=O (stereo unspecified)	-34	-9	-10	28	57*	-11	33*	63*
O=c1c2c3c(sc2n2cnnc2n1Cc1ccccc1)CN(Cc1ccccc1)CC3	-5	4	-6	22	34*	-8	-37	-27
O=C(Cc1ccc(F)cc1)OCC(=O)c1cc2ccccc2o1	-5	-10	-8	10	48*	-6	-116	-12
COc1cccc([C@@H]2Oc3ccc(OC)cc3C(=O)[C@H]2O)c1	1	nt	-6	4	35*	-3	19	9
CC(=O)N/C(=C\c1ccccc1)C(=O)OCc1ccccc1	-1	1	-4	-11	21	5	nt	nt
COCCN1CCCc2nc(-c3ccc(Br)cc3)ccc21	nt	10	nt	nt	nt	nt	nt	nt
COc1ccc(NC(=O)Cn2nnc(C(=O)NCc3ccc4c(c3)OCO4)c2N)cc1	2	-4	-2	-20	16	-1	nt	nt
Cc1ccc(SCCC(=O)OCC(=O)Nc2ccc(C(N)=O)cc2)cc1	5	-2	-3	-6	10	2	nt	nt
Cn1cnc([N+](=O)[O-])c1S(=O)(=O)Oc1ccccc1	-2	4	-8	21	40*	-5	9	14
CCCCNC(=S)NNC(=O)c1cc(-c2ccncc2)nc2ccccc12	-19	6	-6	23	33*	-5	-290	-9
COc1ccc(-c2ccc(C(=O)Nc3cccc(F)c3)c3occc23)c(C)c1	1	4	nt	nt	nt	nt	nt	nt
CN(C)c1ccc(C=C2C=Cc3ccccc32)cc1	1	-3	-1	-9	6	2	nt	nt
COC(=O)C1NN=C(C(=O)c2ccc(Cl)cc2)C1c1ccc(OC)cc1 (stereo unspecified)	-6	-39	-8	24	47*	-9	16	2
CNC(=O)c1nnsc1S(=O)(=O)c1ccc(Cl)cc1	-3	1	-6	17	32*	-6	-10	-10
CCOC(=O)C1(C)CCCCCN1C(=O)c1ccc(SC(F)(F)F)cc1 (stereo unspecified)	0	13	nt	nt	nt	nt	nt	nt

High-throughput results (PubChem)
